Screening results deposited in PubChem by The Scripps Research Institute Molecular Screening Center.
CHO-K1 Ca PAM = nonselective activator or artifact in parental CHO-K1 calcium assay | ATP EC20, Fluo-8 calcium fluorescence; 0% at ATP EC20, 100% at ATP max | activation, % at 3 µM | hit rate 0.02% among 360,000;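 active = activation above the run cutoff, the mean activation of all test compounds plus 3 SD, cut at about 40% in these data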;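 note: peak over basal fluorescence ratio in a 140 s read after ATP addition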
CHO-K1 Ca ag = M1 agonist counterscreen hit in parental CHO-K1 cells | Fluo-8 calcium fluorescence; scaled to maximal ATP response, vehicle zero | activation, % at 3 µM | hit rate 0.48% among 360,000 | AID 602248; in the data active = activation above about 15%;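 note: untransfected CHO-K1 host cells lacking M1 receptor as counterscreen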
CHRM1 antagonist = antagonists of human M1 muscarinic receptor; CHO-K1 hM1, Fluo-8 calcium fluorescence, ACh EC80 antagonist; inhibition, % at 3 µM; hit rate 1.3% among 360,000;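 active = percent inhibition above its own plate's cutoff, namely the mean of that plate's compound wells plus 3 SD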;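 note: peak over basal fluorescence ratio during 140 s after agonist addition; 0% = ACh EC80 plus DMSO and 100% = DMSO alone without agonist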
Target sequence (P11229 whole entry, looked up): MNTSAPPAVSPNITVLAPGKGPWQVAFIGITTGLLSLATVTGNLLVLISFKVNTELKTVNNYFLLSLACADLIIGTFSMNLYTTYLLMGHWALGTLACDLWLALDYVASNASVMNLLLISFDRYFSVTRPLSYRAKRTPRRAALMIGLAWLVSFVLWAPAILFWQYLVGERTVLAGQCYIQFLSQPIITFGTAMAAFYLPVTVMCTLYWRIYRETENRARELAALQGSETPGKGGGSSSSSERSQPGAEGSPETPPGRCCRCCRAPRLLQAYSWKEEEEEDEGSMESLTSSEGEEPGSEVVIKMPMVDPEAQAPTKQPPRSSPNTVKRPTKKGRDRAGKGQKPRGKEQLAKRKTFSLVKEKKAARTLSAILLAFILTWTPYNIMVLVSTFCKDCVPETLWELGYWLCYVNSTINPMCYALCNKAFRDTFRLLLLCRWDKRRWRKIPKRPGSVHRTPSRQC
CHRM1 agonist = human M1 muscarinic receptor agonism; P11229; hit rate 0.33% among 360,000; activation, % at 3 µM; CHO-K1 hM1, Fluo-8 calcium fluorescence, agonist mode; 0% DMSO, 100% acetylcholine EC100; AID 588814;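 active = activation above the run's mean compound activation plus 3 SD, cut at about 16% in these data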;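 note: peak over basal fluorescence ratio within a 140 s kinetic read after compound addition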
CHRM1 PAM = positive allosteric modulators of human M1 muscarinic receptor; activation, % at 3 µM; AID 588819; hit rate 0.088% among 360,000; P11229; CHO-K1 hM1, Fluo-8 calcium fluorescence, ACh EC20; 0% = ACh EC20, 100% = maximal ACh; in the data active = activation above about 19%, passing the limit was not always enough
CHO-K1 Ca antag = M1 antagonist counterscreen hit in parental CHO-K1 cells. ATP-induced calcium, Fluo-8 fluorescence. inhibition, % at 3 µM. hit rate 0.6% among 360,000. AID 602250;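 active = inhibition above a per-plate cutoff, the plate's mean sample inhibition plus 3 SD, cut at about 24% in these data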;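 note: 0% = DMSO plus EC80 ATP and 100% = DMSO alone without ATP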
* = called active by the depositor. Hits are enriched below; roughly 2.3% of the tested compounds scored in any of these assays.

SMILES	CHO-K1 Ca PAM	CHO-K1 Ca ag	CHRM1 antagonist	CHRM1 agonist	CHRM1 PAM	CHO-K1 Ca antag
CC(=O)c1ccc(NS(=O)(=O)c2ccc(C)cc2)cc1	-6	0	-12	-3	-4	27*
CCC1CCCCN1CCCNC(=O)CSc1nc2nc(C)c(Cc3ccccc3Cl)c(C)n2n1 (stereo unspecified)	17	1	51*	-5	-23	-8
COc1ccc(CN2CCCC(C(=O)c3ccc4c(c3)OCO4)C2)c(F)c1 (stereo unspecified)	4	4	93*	-3	-23	-16
O=C1[C@@H]2[C@@H](CN3CN(c4ccccc4)N=C(c4ccccc4)[C@@]23c2ccccc2)C(=O)N1c1ccccc1	42*	1	-12	-1	3	-30
Cc1ccc(CN2C(=O)C(CC(C)C)Nc3ncnc(N4CCN(c5ccccn5)CC4)c32)cc1 (stereo unspecified)	9	0	34*	-11	-29	-8
N#CC1=C(N)Oc2cc(O)c(Cl)cc2C1c1cccnc1 (stereo unspecified)	0	8	-11	7	10	14
CCN(CC)CCNC(C(=O)Nc1cccc(C(C)=O)c1)c1ccccc1 (stereo unspecified)	13	-1	84*	-10	-29	4
COc1ccc(-c2cc(C(=O)N(C)CC(=O)Nc3cccc(F)c3)c3ccccc3n2)cc1OC	-11	9	37*	3	-15	14
O=C(NCc1ccccc1)c1cc(C2COCCN2C(=O)C/C=C/c2ccccc2)on1 (stereo unspecified)	8	2	-11	-2	3	-8
COc1cccc(NC(=O)C2(C)CCN2C(=O)Cc2cccc3ccccc23)c1 (stereo unspecified)	12	2	-5	-3	0	-8
Cc1ccccc1OCC(=O)Nc1ccc(N2CCN(C)CC2)c(Cl)c1	-8	5	45*	-13	-32	-9
Cc1ccccc1NS(=O)(=O)c1cc2c3c(c1)CC(=O)N3CCC2	6	17*	-2	3	4	5
COc1ccc(CNCc2ccco2)cc1OCc1ccccc1	-11	2	24	-8	-17	10
CN(c1ccc(C(=O)NCCSCc2ccccc2)cc1)S(=O)(=O)c1ccccc1	-9	0	15	-2	-8	24*
O=c1ccc2c([nH]1)CCCCCCCCCC2	13	0	-6	8	15	3
CC(C)C(=O)N1CCC1(C)C(=O)Nc1ccc(-n2cccc2)cc1 (stereo unspecified)	12	7	-9	-5	4	10
CCN1CCN(c2ncnc3sc(C)c(-c4ccccc4)c23)CC1	-22	2	29*	-11	-16	-13
CN1CCCN(S(=O)(=O)c2ccccc2)CC1	-11	1	33*	-12	-22	-15
CCC(=O)Nc1cc2c(cc1Cl)-c1ccccc1C2	-4	2	-7	1	0	-10
COc1ccc(NC(=O)c2cc(-c3ccc(F)cc3OC(C)C)n[nH]2)cn1	20	5	8	-4	-5	5
COCCCN(C(=O)C(C)Oc1ccc(Br)cc1)c1c(N)n(Cc2ccccc2)c(=O)[nH]c1=O (stereo unspecified)	-3	1	-3	-5	6	-14
COCCNc1nc(-c2cc(-c3ccc(Cl)cc3)on2)cc(C(C)C)n1	15	1	-6	-9	-1	-12
CCC(Oc1ccccc1)C(=O)Nc1ccc(S(=O)(=O)Nc2cc(C)on2)cc1 (stereo unspecified)	16	0	-25	-1	29*	-12
CCOP(=O)(OCC)C(Cc1ccc(OC)c(OC)c1)N=C(c1ccccc1)c1ccccc1 (stereo unspecified)	16	12	0	10	1	-6
Cc1nn(Cc2ccc(Cl)c(Cl)c2)c(C)c1NC(=O)c1noc2c1CCCCC2	5	1	9	-4	27*	13
SMILES	CHO-K1 Ca PAM	CHO-K1 Ca ag	CHRM1 antagonist	CHRM1 agonist	CHRM1 PAM	CHO-K1 Ca antag
Cc1cc(OC(C)C(=O)NCC(O)c2ccccc2)c2c(C)cc(=O)oc2c1 (stereo unspecified)	-6	1	-7	-1	6	-7
Cc1nn(Cc2ccccc2)c(Cl)c1/C=C/C(=O)OC(C(=O)NC(N)=O)C(C)C (stereo unspecified)	11	1	15	-7	-17	-7
CN(C)c1ccc(CNn2cnnc2SCC(=O)NC(C)(C)C)cc1	9	6	42*	-2	-14	14
Cc1cc(C)nc(NS(=O)(=O)c2ccc(NC(=O)Cc3ccccc3)cc2)n1	-10	5	15	-4	-12	24*
NC(=O)c1ncn([C@@H]2O[C@H](CNCc3cccc(OC4CCCC4)c3)[C@@H](O)[C@H]2O)n1	14	0	-7	-2	8	-1
O=C(CSc1ncn[nH]1)CSc1ncn[nH]1	-4	1	0	-2	0	-6
CC(=O)Nc1ccc(NC(=O)COC(=O)c2cc(S(=O)(=O)N3CCCC3)ccc2O)cc1	16	0	30*	-1	-15	-7
COC(=O)Cc1ccc(OC(=O)c2cccc(S(=O)(=O)N3CCN(C)CC3)c2)cc1	14	3	-13	1	6	-13
O=C(COC(=O)CCC(=O)c1cccs1)Nc1ccccc1[N+](=O)[O-]	10	0	1	-2	0	-14
Cc1ccc(O)c(C2=NNC(c3ccc(Cl)cc3)C2)c1 (stereo unspecified)	12	3	45*	23*	12	10
CCN(CC)CCN1c2ccccc2Sc2ccc3ccccc3c21	-5	7	95*	-9	-26	-7
CC(=O)N1CCc2cc(S(=O)(=O)NCCC(=O)NCCc3ccc(Cl)cc3)ccc21	1	16*	7	0	-5	-2
CC1(C(=O)Nc2cccc3ccccc23)CCN1C(=O)Cc1ccc(Cl)cc1Cl (stereo unspecified)	11	0	-15	-3	9	-3
Cc1ccc(NS(=O)(=O)c2ccc(C(=O)OCC(=O)Nc3cc(C)on3)cc2)cc1	24	19*	8	28*	6	2
CC(C)NC(=O)CSc1nc2ccccc2n1CC(=O)N(C(C)C)C(C)C	2	-1	-7	-2	12	7
O=C(COc1ccc(Cl)cc1Cl)Nc1ccc(CN2CCCCC2)cc1	11	5	21*	-14	-35	-10
Cc1ccc(Cn2nc(C)c(NC(=O)CCCn3nc([N+](=O)[O-])c(Cl)c3C)c2C)cc1	18	0	-17	-2	21*	-19
COc1ccc(-c2cc3ncnc(Cl)c3s2)cc1	5	3	-14	-2	14	-13
COc1cccc(CN(C)C(=O)c2cccc(S(=O)(=O)N3CCN(c4ccccc4)CC3)c2)c1OC	-3	12	11	1	-12	-9
Cc1cccc(C)c1C(=NCCN(C)C)c1ccccc1	25	1	75*	-6	-24	-14
